# Measured values reported in paper PMC10726135, “HNF4α isoforms regulate the circadian balance between carbohydrate and lipid metabolism in the liver”.
# Over roughly 18,000 sequences, “log2 normalized intensity” has its median near 0.39; the highest 2% begin near 6.6. What follows is part of a selection rich in the highest values, with near analogues and random picks from the rest.
# Biological target: T1, HNF4alpha2 (COS-7 nuclear extract) (Homo sapiens, UniProt P41235 1-474)
# T1 sequence: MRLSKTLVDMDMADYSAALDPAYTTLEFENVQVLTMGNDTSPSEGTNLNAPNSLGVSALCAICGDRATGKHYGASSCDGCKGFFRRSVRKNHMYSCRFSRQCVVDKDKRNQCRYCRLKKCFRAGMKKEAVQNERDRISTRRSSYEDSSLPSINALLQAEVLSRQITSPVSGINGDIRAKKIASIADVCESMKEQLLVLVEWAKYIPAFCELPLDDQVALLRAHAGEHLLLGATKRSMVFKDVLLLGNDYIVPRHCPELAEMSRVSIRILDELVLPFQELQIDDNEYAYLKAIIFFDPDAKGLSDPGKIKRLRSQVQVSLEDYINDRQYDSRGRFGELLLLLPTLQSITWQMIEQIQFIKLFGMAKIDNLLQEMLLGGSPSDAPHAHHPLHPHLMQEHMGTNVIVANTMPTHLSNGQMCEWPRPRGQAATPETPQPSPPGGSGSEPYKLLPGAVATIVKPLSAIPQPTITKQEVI
# Experiment: protein-binding microarray; COS-7 nuclear extract on double-stranded Agilent 4x180k PBM; binding buffer, salt, pH and temperature not given in the material; high values mean tight binding
# Conditions: chain copies: 2; label: 3' end of strand 1 on the slide; dsDNA, one strand shown
# How it was run: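 The binding signal is Agilent software's gProcessedSignal after background correction and normalization. Arrays were a custom Agilent SurePrint G3 4x180k design of double-stranded ~60-nt oligonucleotides with ~44,000 test sequences in quadruplicate, probed with nuclear extracts of COS-7 cells transiently expressing a human HNF4α isoform. Scans were made at 2-µm resolution on an Agilent G2565CA scanner.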
row,Sequence,binding signal [log2 normalized intensity]
1,TCTTCCTTTCTATCAGCTCTCCGTGGACTTGCCTAGGGAGATTAGAGTATCGGTCGA,3.08
2,TCAGGAGCCCCACAGAGCAAAGGTCATGCAGCCTAGGGAGATTAGAGTATCGGTCGA,5.38
3,CAGATGTTTCTGCAAGCACACTGTCCTGCTGCCTAGGGAGATTAGAGTATCGGTCGA,-0.824
4,GTGTGCAATTAGAGCAAAGGTTACTGCAGAGCCTAGGGAGATTAGAGTATCGGTCGA,2.62
5,AGGGTGACCCCTGTGGTACAGGCAGTGACTGCCTAGGGAGATTAGAGTATCGGTCGA,1.48
6,CCTTGGCTGTGTGACTCACCTTTGCTCTGAGCCTAGGGAGATTAGAGTATCGGTCGA,3.71
7,TCCTTTTGACCACAGTTATCTCCCCAGCTTGCCTAGGGAGATTAGAGTATCGGTCGA,2.47
8,GGGATGGACTTTGGCCCTCAGCCCAATGTGGCCTAGGGAGATTAGAGTATCGGTCGA,6.2
9,CATTCTACCCCTGTGGTTGACCTTTAGTCTGCCTAGGGAGATTAGAGTATCGGTCGA,7.73
10,GAACTTTGACTTATTTAGTAGTGGCAAGAGGCCTAGGGAGATTAGAGTATCGGTCGA,2.7
11,TTCCCTTGGAATGCCAGATGACCTTTGCCCGCCTAGGGAGATTAGAGTATCGGTCGA,9.88
12,GAACTTTGACCACCTACTGTTTGTGCAGAGGCCTAGGGAGATTAGAGTATCGGTCGA,4.13
13,AGACAACCTTTGGTCACTTGTAAGATACTGGCCTAGGGAGATTAGAGTATCGGTCGA,2.43
14,ACGTTCACGTCTCAAGCTTCAGGAGTCCACGCCTAGGGAGATTAGAGTATCGGTCGA,2.07
15,TCTACCTGACCTCCCAAAATTCTTCACATAGCCTAGGGAGATTAGAGTATCGGTCGA,-0.0778
16,GGCCCAGAGCACAACCTTTGGCCGTGCATGGCCTAGGGAGATTAGAGTATCGGTCGA,2.45
17,GACTCATCTCCAAACGAGACTTTGGACTTTGCCTAGGGAGATTAGAGTATCGGTCGA,8.97
18,TCAGTTTGGCTCTTATGTCCCTCCTGACCTGCCTAGGGAGATTAGAGTATCGGTCGA,3.25
19,AGCACACCTTTTTTTCATGCAAATTTCCGTGCCTAGGGAGATTAGAGTATCGGTCGA,0.118
20,AAAATATGGACTTTGGAATTAAGAAAAGCTGCCTAGGGAGATTAGAGTATCGGTCGA,5.25
21,CCTTATGACGGACAAAGGGCTCTCTCACCAGCCTAGGGAGATTAGAGTATCGGTCGA,-0.701
22,TCATGTTCAATATACAGTTGGTATTTAGTAGCCTAGGGAGATTAGAGTATCGGTCGA,1.83
23,AGACATCGACCTTTGTGGGCTTCAGACATTGCCTAGGGAGATTAGAGTATCGGTCGA,1.71
24,TATTTAGACTCAGCATGTCTTCTGACCTTTGCCTAGGGAGATTAGAGTATCGGTCGA,6.51
25,ATCTTGGGTTAGGCCTTTAGAGGATTTACTGCCTAGGGAGATTAGAGTATCGGTCGA,-0.708
26,ACACAGGACTTGATCCAGGGCAAAGGTCATGCCTAGGGAGATTAGAGTATCGGTCGA,7.38
27,AAGTTGGAATTTGGGTGATCCTGGTAGCAGGCCTAGGGAGATTAGAGTATCGGTCGA,0.0957

row,Sequence,binding signal [log2 normalized intensity]
1,GAATCACTCACTGACCTCTTTTGGATTTTTGCCTAGGGAGATTAGAGTATCGGTCGA,1.73
2,AGATAGCATTCCAAGAGAGCAAAGTGCTTTGCCTAGGGAGATTAGAGTATCGGTCGA,0.587
3,CATGTTAATTTAAATAACAAGGATAGCGTCGCCTAGGGAGATTAGAGTATCGGTCGA,-0.878
4,TCCTGCCTTGGAGAAGTGAACTTTGCCCTCGCCTAGGGAGATTAGAGTATCGGTCGA,10.2
5,TTGAACCTTGGGTCTGTAATCTCACAACTCGCCTAGGGAGATTAGAGTATCGGTCGA,1.47
6,TAGGTTTGTGAGTCCAAAGGTCAGCCGGGGGCCTAGGGAGATTAGAGTATCGGTCGA,7.74
7,TCTTTAGGCCAAACAAAAATATGGACTTTGGCCTAGGGAGATTAGAGTATCGGTCGA,5.84
8,AAAGGCGTTTGCTCCCATCCCCCCAAAGGCGCCTAGGGAGATTAGAGTATCGGTCGA,4.99
9,CTGGACTATGCCTTGAACTTTAAGGCACCTGCCTAGGGAGATTAGAGTATCGGTCGA,1.07
10,AGATGACCTTTGCCCTTGACTTTTTGTGGGGCCTAGGGAGATTAGAGTATCGGTCGA,7.08
11,TTAGCAGATAAATCTAGGCCTAGGCATTGAGCCTAGGGAGATTAGAGTATCGGTCGA,-0.468
12,CTCTCTTTCTTCCCCCACTCCAAGTTCCTTGCCTAGGGAGATTAGAGTATCGGTCGA,4.22
13,TTCTTTTTGAAGCAAAGCCTTTGAGCAGATGCCTAGGGAGATTAGAGTATCGGTCGA,0.819
14,ATATTTTCTTTGTGCTATTTTTGGCTTGGTGCCTAGGGAGATTAGAGTATCGGTCGA,2.13
15,GCAGATGGGCAGCACTGTGATTTGTTCAGGGCCTAGGGAGATTAGAGTATCGGTCGA,0.439
16,TGTCACACACAGACTTGGGTTCAAAGAGCAGCCTAGGGAGATTAGAGTATCGGTCGA,3.94
17,AATTCACGTCATTTTGTCACCTACATGTGAGCCTAGGGAGATTAGAGTATCGGTCGA,1.67
18,ATTTTCCCACTTGTATGTCCAAGGGTCACTGCCTAGGGAGATTAGAGTATCGGTCGA,4.44
19,TCTTTGCCCTCTTGGTATCAGCTTTGAGACGCCTAGGGAGATTAGAGTATCGGTCGA,1.42
20,AACGGTTCAAAGGACAGACTTTGGACCTGGGCCTAGGGAGATTAGAGTATCGGTCGA,7.15
21,TCTATCTGTATTCTGAAGCCCTACAGCCCAGCCTAGGGAGATTAGAGTATCGGTCGA,-0.864
22,AAGAAATAAAAACAGCTGGGTTCCAAAAGGGCCTAGGGAGATTAGAGTATCGGTCGA,0.155
23,CTTATCTACTTTAAGATTTGACCCTTGGCCGCCTAGGGAGATTAGAGTATCGGTCGA,7.08
24,CTCTCGTCACCTCCACCCACCCGTGCATCAGCCTAGGGAGATTAGAGTATCGGTCGA,4.68
25,AAGGCTGCAAGCAAACCTGCCCTTTGCTCCGCCTAGGGAGATTAGAGTATCGGTCGA,5.57
26,GAAATGGTGGACTTTGTAGCTCAAACAGTCGCCTAGGGAGATTAGAGTATCGGTCGA,3.13
27,CCCTTTGCACATGCCCCTCCCAGGGACACAGCCTAGGGAGATTAGAGTATCGGTCGA,3.12
